Compound activity as filed in PubChem.
PNC inhibitor = blocks assembly of the perinucleolar compartment | PC3M PTB-GFP, PNC prevalence imaging, 16 h; stronger effect = lower value | activity change (PNC), negative = inhibition, % at 10 µM | 140,000 compounds, 3.1% hits;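 active = readout at or below -70, meaning at least 70% loss of cells showing the perinucleolar compartment, a nuclear body marking cancer cells; inconclusive = readout between -30 and a set limit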;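 also: plate controls were DMSO wells for no effect and camptothecin positive control wells for full effect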
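Read-out is percentage of cells bearing a perinucleolar compartment, from automated 20x imaging of fixed, Hoechst-stained PC3M PTB-GFP cells. Cells were seeded 4 h, then exposed 16 h to compound (23 nl of library stock) in duplicate plates.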
NPSR antag = neuropeptide S receptor (human) antagonism, cAMP | AID 1461 | Potency, µM (titrated, usually from 38.3 µM), inactives show at the highest dose activity change, negative = inhibition, most hits filed as inhibitors | CHO-NPSR cells, cAMP TR-FRET, antagonist mode | 220,000 compounds, 1% hits; active = well fitted curve in the direction sought with a large enough effect; inconclusive = small, poorly fitted or top-dose-only effect, or another doubt; inactive = no such curve, though single readings can be large; an effect the other way counts as inactive or inconclusive; also: potency is read from the fitted curve at half-maximal effect; nearly all actives have a fitted effect of over 50% in size
IMPase Li cell = IMPase inhibition in cells with lithium potentiation. Potency, µM (doses to about 59.4 µM), without a hit: at the highest dose activity, negative = IMPase inhibition, hits mostly inhibitors. 210,000 compounds, 0.35% hits. CHO-M1 cells, IP1 TR-FRET (IP-One), carbachol + lithium; active = well fitted curve in the direction sought with a large enough effect; inconclusive = small, poorly fitted or top-dose-only effect, or another doubt; inactive = no such curve, though single readings can be large; an effect the other way counts as inactive or inconclusive;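 also: IP1 builds up when IMPase is blocked and the TR-FRET signal falls; potency is read from the fitted curve at half-maximal effect; plate controls were basal vehicle for no effect and high inhibitor control for full effect; nearly all actives have a fitted effect of over 50% in size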
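Concentration–response in CHO-M1 cells, lithium-potentiated; 30 min at 37C. IP1 detected by competitive TR-FRET after 10 min lysis at RT. Hill-fitted AC50.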
HPGD inh = HPGD (human) dehydrogenase inhibition; 150,000 compounds, 4.3% hits; P15428; Potency, µM, for the others: top-dose activity change, negative = inhibition, actives largely listed as inhibitors; purified HPGD, NADH fluorescence kinetic, PGE2 substrate; also: potency is read from the fitted curve at half-maximal effect
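20 nM HPGD preincubated 15 min at room temperature with compound in 50 mM Tris-HCl pH 8, 0.01% Tween 20. Started with 1 mM NAD+ and 30 uM prostaglandin E2; NADH fluorescence (360/450 nm) read 5 times over 30-s intervals, last minus first.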
ALDH1A1 inh = inhibitors of human aldehyde dehydrogenase 1A1; P00352; Purified ALDH1A1, NADH fluorescence, propionaldehyde substrate; Potency, µM (top dose mostly 75.3 µM), for inactives: top-dose activity, negative = inhibition, usual class: inhibitors; 220,000 compounds, 7.3% hits; AID 1030;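 also: potency is read from the fitted curve at half-maximal effect; plate controls were no enzyme wells and a reference inhibitor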
Target sequence (P00352 whole entry, looked up): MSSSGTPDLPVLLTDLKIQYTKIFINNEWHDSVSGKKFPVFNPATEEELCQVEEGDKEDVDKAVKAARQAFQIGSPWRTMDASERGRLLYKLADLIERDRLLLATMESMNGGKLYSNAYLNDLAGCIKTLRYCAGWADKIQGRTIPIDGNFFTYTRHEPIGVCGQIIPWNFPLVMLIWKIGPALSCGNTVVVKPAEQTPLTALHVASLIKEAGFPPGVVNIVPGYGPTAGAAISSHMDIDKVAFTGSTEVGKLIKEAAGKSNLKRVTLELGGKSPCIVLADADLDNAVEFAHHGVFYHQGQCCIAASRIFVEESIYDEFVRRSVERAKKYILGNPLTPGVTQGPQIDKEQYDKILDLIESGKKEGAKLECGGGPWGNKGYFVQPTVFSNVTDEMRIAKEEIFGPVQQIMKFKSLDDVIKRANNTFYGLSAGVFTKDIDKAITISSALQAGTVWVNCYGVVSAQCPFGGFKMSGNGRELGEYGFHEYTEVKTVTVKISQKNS
IMPase inh = cell-permeable inhibitors of inositol monophosphatase (IMPase); CHO-M1 cells, IP1 accumulation, HTRF TR-FRET ratio; P97697; inhibition (IP1 accumulation), % at 46.1 µM; 120,000 tested, under 10 active; active = well fitted curve in the direction sought with a large enough effect in the signal ratio, not every such curve was filed as active; inconclusive = small, poorly fitted or top-dose-only effect, or a change in a side signal; inactive = no such curve, though single readings can be large or run the other way; the % refers to the signal ratio;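 also: cells stimulated with carbachol in lithium chloride buffer; plate controls were DMSO basal wells for no effect and reference inhibitor wells for full effect; higher means more IMPase inhibition seen as more IP1 and lower FRET ratio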
Target sequence (P97697 whole entry, looked up): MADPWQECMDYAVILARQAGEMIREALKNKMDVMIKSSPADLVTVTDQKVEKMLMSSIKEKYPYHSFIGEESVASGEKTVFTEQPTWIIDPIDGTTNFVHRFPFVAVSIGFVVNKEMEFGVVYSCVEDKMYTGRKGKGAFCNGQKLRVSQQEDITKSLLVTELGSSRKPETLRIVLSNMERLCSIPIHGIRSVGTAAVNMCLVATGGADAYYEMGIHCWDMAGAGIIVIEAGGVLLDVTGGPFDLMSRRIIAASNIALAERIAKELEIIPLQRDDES
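Cellular IMPase inhibition is scored as a rise in cytosolic IP1, detected by competitive TR-FRET between d2-labelled IP1 and a europium anti-IP1 antibody. M1-expressing CHO cells were stimulated with carbachol for 30 min at 37C, with lithium (50 mM LiCl) present in the buffer.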
An asterisk follows results filed as active; ? = inconclusive; · = not tested or not shown; [ ] = remark or other dose. In the library only some 11% were active in any assay of this set; here they are far more common. Unless noted, calls follow the shape of the dose curve; as a rule, active = well fitted inhibition curve with a large enough effect (not every such curve was filed as active); inconclusive = small, poorly fitted or top-dose-only effect, or another doubt; inactive = no such curve, though single readings can be large or run the other way. Unless noted, % is scaled to controls: 0 for no effect and ±100 for the full control effect.

SMILES	PNC inhibitor	NPSR antag	IMPase Li cell	HPGD inh	ALDH1A1 inh	IMPase inh
COc1ccc(C(C)=O)cc1COC(=O)c1c(C)noc1C	-7.9	-13.6%[46.1 µM]	-3.8%[38.3 µM]	-20.7%	22.4µM*	10.0
CCOC(=O)c1c(-c2ccc(OC)cc2)csc1/N=C/C1=C(O)CCCC1=O	?	-5.6%	-1.5%	-6.6%	2.24µM*	·
COC(=O)C1=C(C)N(C)C(=O)NC1c1ccc(C)cc1 (stereo not given)	?	-10.9%[46.1 µM]	9.4%[38.3 µM]	-6.9%	-5.1%	1.1
O=C(CSc1ncnc2c1sc1ccccc12)Nc1ccc(Br)cc1	10.4	?	?	-13.6%	-13.7%	·
C=CCN1C(=O)NC(c2ccc(OC)cc2)(C(F)(F)F)S/C1=C(\C#N)c1nnc(N2CCOCC2)n1-c1ccccc1 (stereo not given)	-11.6	-39.5%	22.6%	-12.3%	?	·
COc1cccc(CN(c2ccc3c(c2)CCC3)S(=O)(=O)c2ccc(-n3cnnn3)c(OC)c2)c1	?	6.6%	9.5%	-12.3%	2.51µM*	·
COc1ccc(-c2cc([C@H]3[C@@H]4C=CCC[C@@]4(C)C(=O)N3Cc3ccccc3)ccc2F)cc1	·	-56.8%	·	·	·	·
N=C1C(c2nc3ccccc3[nH]2)=C(O)CN1c1ccc(CC(=O)O)cc1	-23.7	-4.7%[46.1 µM]	29.7%[38.3 µM]	-21.8%	23.8µM*	8.7
N#Cc1c(NC(=O)c2cnccn2)sc2c1CCCC2	6.9	-10.9%	-1.4%	28.2µM*	14.1µM*	·
CCc1ccc(-c2nc(NC(=O)c3ccc(OCC(=O)Nc4ccc(F)cc4)c(OC)c3)sc2C)cc1	?	6.31µM*	7.94µM*	?	?	?
CCN(C(=O)Cn1c(=O)n(-c2ccccc2)c(=O)c2ccc(C(=O)NCc3ccc4c(c3)OCO4)cc21)c1cccc(C)c1	·	·	·	·	·	6.0
CC(=O)N1CCN(c2cc3c(cc2F)c(=O)c(C(=O)O)cn3C2CC2)CC1	·	2.3%	0.3%	·	?	·
C[Si](C)(c1ccc(C(=O)O)cc1)c1ccc(C(=O)O)cc1	·	·	-1.0%	0.199µM*	14.0%[13.5 µM]	·
C=CCNC(=O)C(=O)N/N=C/c1cccc(Br)c1	·	-0.1%	-0.2%	·	4.8%	·
COc1ccccc1NC(=O)CN1CCN(c2ccccc2OC)CC1	·	37.4%	5.1%	·	-0.6%	·
COc1cc(C(=O)Nc2nc(-c3ccc(Cl)cc3)c(C)s2)ccc1OCC(=O)Nc1ccc(F)cc1	19.4	3.98µM*	·	·	?	3.2
CCOC(=O)c1c(-c2cccs2)csc1NC(=O)CSc1ncn[nH]1	?	-15.7%[46.1 µM]	17.7%[38.3 µM]	?	20µM*	0.1
CN1CCN(C(=O)C2=C[C@@H](c3csc4ccccc34)C[C@@H](OCCCCO)O2)CC1	·	-16.8%	-8.8%	·	?	·
Cc1sc(/C=C2\C(=O)ON=C2c2ccccc2)cc1Br	-17.3	2.0%	0.0%	-13.5%	0.1%	3.5
COc1ccc(NC2c3ccccc3C(=O)N2Cc2ccco2)cc1OC (stereo not given)	3.9	-8.9%[46.1 µM]	25.0%[38.3 µM]	-7.1%	-8.0%	-3.0
Cc1c(N=Cc2ccc(O)c(Br)c2)cccc1[N+](=O)[O-]	?	4.7%	-14.0%	?	22.4µM*	·
CCOC(=O)c1c(N)sc(C(=O)OCCOC)c1C	·	7.0%	-1.9%	·	14.1µM*	·
Cc1nc(SCC(=O)NCc2ccco2)c2oc3ccccc3c2n1	-20.6	-1.2%[46.1 µM]	·	·	-15.2%	-4.4
Cc1cc([N+](=O)[O-])nn1CCCC(=O)Nc1sc2c(c1C(N)=O)CCC(C)C2 (stereo not given)	-13.4	3.5%	2.3%	15.8µM*	?	·
O=C(OC1CCOC1=O)c1cc(-c2ccc(Br)cc2)nc2ccccc12 (stereo not given)	-119.2*	-29.7%[46.1 µM]	-15.5%	-59.1%	?	-13.6
SMILES	PNC inhibitor	NPSR antag	IMPase Li cell	HPGD inh	ALDH1A1 inh	IMPase inh
Cc1ccc(CN2CCN(Cc3ccc(OC(C)C)cc3)CC2CCO)o1 (stereo not given)	·	3.4%	16.5%	·	1.6%	·
CC(C)CN1C(=O)/C(=C/c2cccs2)NC1=S	9.9	-5.8%[46.1 µM]	5.2%	-21.5%	2µM*	?
Cc1ncc(CO)c(/C=N/NC(=S)Nc2ccc(Cl)c(Cl)c2)c1O	·	-18.8%	4.0%	·	?	·
O=C(COC(=O)CNC(=O)c1cccc([N+](=O)[O-])c1)Nc1ccccc1OC(F)F	-16.7	9.2%	5.1%	-21.0%	?	·
CCCc1cc(N2CCCC(C(=O)NCc3ccc4c(c3)OCO4)C2)n2ncnc2n1 (stereo not given)	?	-10.3%[46.1 µM]	23.1%[38.3 µM]	-12.9%	-10.9%	4.9
Cc1ccc(C)c(N2CCN(C(=O)C3CCCN(S(=O)(=O)c4c(C)[nH]c(=O)[nH]c4=O)C3)CC2)c1 (stereo not given)	-86.3*	-11.0%[46.1 µM]	-0.8%[38.3 µM]	-3.8%	4.9%	-6.8
O=C(CN1CCN(c2ccccn2)CC1)Nc1cccc(C(F)(F)F)c1	25.6	-4.0%[46.1 µM]	-9.1%[38.3 µM]	4.5%	9.46µM*	5.4
CC1=NN(c2nc(-c3ccc(C)cc3)cs2)C(=O)C1N=Nc1ccccc1O (stereo not given)	·	-6.1%	11.5%	·	?	·
Cc1nn(-c2ccccc2)c(N2CCCC2)c1/C=N/NC(=O)c1cc2ccccc2cc1O	-1.2	-1.0%	-15.5%	?	5.1%	3.7
Cc1cc(C=C2C(=O)c3ccccc3C2=O)c(C)n1-c1ccc(C(=O)O)cc1	·	12.1%	1.3%	·	5.62µM*	·
Cc1ccccc1NC(=S)Nc1cccc2cnccc12	·	9.1%	-2.8%	·	?	·
CCSc1nnc(NC(=O)c2ccccn2)s1	7.6	-26.1%[46.1 µM]	4.5%[38.3 µM]	-9.9%	?	0.9
COCCn1nnnc1C(CC(C)C)N1CCN(C(=O)c2ccco2)CC1 (stereo not given)	22.6	-1.6%[46.1 µM]	·	·	-13.5%	0.9
N#Cc1c(NC(=O)CN2CCN(C(=O)c3ccco3)CC2)sc2c1CCCCC2	-26.4	-23.0%[46.1 µM]	-13.0%[38.3 µM]	8.91µM*	7.08µM*	7.9
CCOC(=O)c1cnc2ccc(C)cc2c1Nc1ccc(OCc2ccccc2Cl)cc1	·	·	·	·	·	5.6
O=S1(=O)C[C@@H](O)[C@@H](Nc2ccc(Cl)cc2)C1	?	3.5%[46.1 µM]	17.8%[38.3 µM]	-14.1%	11.2µM*	7.9
COC(=O)c1cccc(-c2ccc(/C=N/N3C(=O)C4C5C=CC(C6CC56)C4C3=O)o2)c1 (stereo not given)	·	-4.3%	15.0%	·	14.1µM*	·
COc1ccc(C(=O)O/N=C(\N)c2ccccc2)c(OC)c1	2.7	10.2%	-0.8%	14.1µM*	?	·
CC1Cc2ccccc2N1C(=O)CSc1ccccc1 (stereo not given)	32.6	-6.8%[46.1 µM]	3.6%[38.3 µM]	-22.0%	17.8µM*	5.3
COc1ccc(-c2nnnn2C)cc1S(=O)(=O)NCCc1ccccc1	?	3.9%[46.1 µM]	-0.3%	-3.8%	-8.0%	-10.9
